HCMV antiviral = qHTS Assay for inhibitors of the human cytomegalovirus (HCMV); HFF cells, HCMV-luciferase reporter, 72 h; hits give low values; activity change, negative = inhibition, % at 57.5 µM; actives 4.5% (n = 410,000); AID 1259415, 2018; in the data active = activity change below about -60%; inconclusive = no clear call, values can overlap the other calls; inactive = above about -39%
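Two-dose cell screen: HFF monolayers treated with compounds and infected with luciferase-expressing HCMV at 1 PFU/cell, 72 h at 37C, then lysed for luciferase measurement.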
LASV entry inh = qHTS for Inhibitors of binding or entry into cells for Lassa Virus. Lassa virus pseudotype entry inhibition, cell reporter. Potency, µM (top dose mostly 37.9 µM), without a hit: top-dose activity change, negative = inhibition, actives largely listed as inhibitors. actives 1.2% (n = 300,000). AID 540256, 2011; calls by dose curve; tested in HEK293 cells; also: potency is read from the fitted curve at half-maximal effect; nearly all actives have a fitted effect of over 50% in size
HCV inhibitor = qHTS Assay for Inhibitors of Hepatitis C Virus (HCV); actives 3.4% (n = 340,000); Potency, µM (doses to about 41.8 µM), for the others: at the highest dose activity change, negative = inhibition, usual class: inhibitors; Huh7.5.1 HCVcc-Cre infection, luciferase reporter, 44 h; AID 651820, 2012; active = well fitted inhibition curve with a large enough effect; inconclusive = small, poorly fitted or top-dose-only effect, or another doubt; inactive = no such curve, though single readings can be large or run the other way; also: potency is read from the fitted curve at half-maximal effect
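Infectious HCVcc-Cre (~0.5 moi) was added to cells just after compound, with cells seeded 4 h earlier at 1,000 per well. Luciferase activity after 44 h culture reported infection; substrate was incubated 15 min at room temperature before reading.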
FMDV inh = High Throughput Screening for Foot and Mouth Disease Virus Antivirals | FMDV antiviral cell-based qHTS | Potency, µM (highest dose often 57.9 µM), for the others: at the highest dose activity change, negative = inhibition, usual class: inhibitors | actives 1.2% (n = 410,000) | AID 1159524, 2015; calls by dose curve; tested in HEK293T cells; also: read-out not given here; potency is read from the fitted curve at half-maximal effect; nearly all actives have a fitted effect of over 45% in size
Marburg entry inh = qHTS for inhibitors of binding or entry into cells for Marburg Virus | Marburg virus pseudotyped entry inhibition, cell reporter | Potency, µM (highest dose often 37.8 µM), for inactives: top-dose activity change, negative = inhibition, hits mostly inhibitors | actives 1.8% (n = 300,000) | AID 540276, 2011; calls by dose curve; tested in HEK293 cells; also: potency is read from the fitted curve at half-maximal effect
Numbers without * were called inactive; ? = inconclusive; . = not tested or not shown; ! = a repeat was not active; [ ] = remark or other dose. Most compounds without a hit are left out; they make up all but 7.9% or so of the library. % is scaled to controls: 0 for no effect and ±100 for the full control effect.

SMILES | HCMV antiviral | LASV entry inh | HCV inhibitor | FMDV inh | Marburg entry inh
CC(C)CNc1nc(Br)cnc1N | 39 | . | . | . | .
Cc1ccc(S(=O)(=O)NCCC(=O)N2CCC(C(N)=O)CC2)cc1C | 13 | 15% | 16% | 0% | 6%
Cc1cc(C)cc(C(=O)NC(=S)Nc2ccc(Cc3ccncc3)cc2)c1 | -74* | ? | ? | ? | ?
Cc1cc2ccccc2n1CCNC(=O)c1ccccc1 | ? | 7.9µM* | 16% | ? | ?
CCN(CC)C1Oc2cc3c(cc2C(c2cccc(OC)c2O)C1C)OCO3 (stereo unspecified) | -9 | -20% | -17% | -15% | 7%
C=CCN1C(=O)[C@@]2(CC(C)=CC[C@@H](C)O2)c2c(Br)cccc21 | . | . | . | . | 3%[14.2 µM]
C=CCNC(=O)C1CCN(c2nc(C)cc(-c3ccccc3)n2)CC1 | 50 | ? | 2.8µM* | 38% | 7%
CC1CCN(S(=O)(=O)c2cc(C(=O)N3CCN(c4ncccn4)CC3)ccc2Br)CC1 | -64* | ? | ? | 20µM* | ?
CCC1CCCCN1c1ccc([N+](=O)[O-])cc1/C=N/NC(=O)Cn1c2ccccc2c(=O)c2ccccc21 (stereo unspecified) | -13 | -4% | ? | -18% | 0.89µM*
COc1ccccc1CCc1nnc(CCC(=O)N(C)Cc2cccc3cnccc23)o1 | -20 | 9%[46.1 µM] | ? | -3% | -11%[46.1 µM]
CC1=C(c2ccc(C(C)C)cc2)S(=O)(=O)N=C1N1CCN(C(=O)c2ccco2)CC1 | -21 | -2%[46.1 µM] | -8% | ? | 9%[46.1 µM]
Cc1ccccc1-c1ccc(/C=C2/SC(N3CCOCC3)=NC2=O)o1 | -17 | 13µM* | ? | -20% | ?
COc1cc(C2CC(=O)c3c([nH]c(C(=O)OCC4CCCCC4)c3C)C2)cc(OC)c1OC (stereo unspecified) | ? | -7%[46.1 µM] | . | ? | ?
Cn1nccc1C(=O)N(CCN1CCCCC1)CC1CCCN(C2CCCC2)C1 (stereo unspecified) | 34 | 0% | 14µM* | 51% | ?
Cc1nn(-c2ccccc2)c2sc(C(=O)Nc3cccc(Cl)c3)cc12 | ? | -24%[46.1 µM] | . | -21% | 2%[46.1 µM]
CNC(=O)c1cccc(-c2ccc3ncc(-c4cccc(C(=O)NCCN(C)C)c4)n3n2)c1 | -30 | . | . | . | .
CCOc1ccc2nc(N3CCC(C(=O)NCCCN4CCOCC4)CC3)sc2c1 | 37 | -11% | ? | 1% | ?
CCOc1ccc(OCC)c(NC(=O)CSc2nc3cccnc3n2C)c1 | -63* | -28% | 6.3µM* | 18µM* | -21%
CCOc1ccc(S(=O)(=O)NCCC(=O)N2CC=C(c3ccccc3)CC2)cc1 | ? | . | 22µM* | ? | .
O=C(NN1CCN(Cc2ccccc2Cl)CC1)c1ccc(Cl)cc1 | -61* | 13% | 4% | ? | -33%
O=C(Nc1ccccc1)Nc1ncc(C(F)(F)F)cc1Cl | -30 | . | . | -9% | .
CC(=O)N1c2ccc(S(=O)(=O)NCC3CCC(C(=O)Nc4cccc(C)n4)CC3)cc2CC1C (stereo unspecified) | -71* | ? | ? | 22µM* | ?
CCN(Cc1ccncc1)Cc1ccc2c(c1)CN(C(=O)c1ccc(OC)cc1)CCO2 | . | . | . | -13% | .
CCOc1ccc(NC(=O)c2cc(C3CC3)nc3c2cnn3C(C)C)cc1OC | -16 | . | 10µM* | -13% | .
CC(=O)Oc1c(/C=C(\C#N)C(N)=O)[nH]c2ccccc12 | -21 | 16µM* | ? | -9% | ?
SMILES | HCMV antiviral | LASV entry inh | HCV inhibitor | FMDV inh | Marburg entry inh
CCOc1ccc(-n2c(C)cc(C(=O)CCl)c2C)cc1 | -92* | 10µM* | ? | 28µM* | ?
Cc1c(C(=O)NC(C)(C)C)sc2ncnc(NCCN(C)C)c12 | . | . | . | -8% | .
Cn1nc(-c2ccccc2F)c2cc(C(=O)Nc3cc(F)ccc3F)sc21 | -26 | ? | . | -12% | 6%[46.1 µM]
C#CCOc1ccc(C2C3=C(COC3=O)Nc3cc4c(cc32)OCO4)cc1OC (stereo unspecified) | -82* | ? | -17% | -12% | ?
Cc1ccc2c(c1)N(C)/C(=C/c1cccc[n+]1C)S2 | -98* | ? | ? | -22% | ?
Cc1nn(C)c2c1c(C(F)(F)F)cc(=O)n2CC(=O)NCCC(C)C | -3 | -3%[46.1 µM] | . | -14% | .
CCCN(CCC)CCCNC(=O)c1cc2c(=O)n(C)c3ccccc3c2s1 | 0 | 5%[46.1 µM] | . | -3% | ?
COc1ccc(CCNC(=O)CCCCC(=O)NCCc2ccc(OC)cc2)cc1 | -17 | . | 8% | 2% | .
COc1ccc(O)c(C2Nc3ccccc3-n3c(-c4ccccc4)c4c(=O)n(C)c(=O)n(C)c4c32)c1 (stereo unspecified) | ? | 10%[46.1 µM] | . | 40µM* | 2%[46.1 µM]
C#CCN(Cc1ccc(OCCC)cc1)S(=O)(=O)c1ccc(Br)cc1F | . | -25%[46.1 µM] | . | . | .
N#Cc1ccc(OCc2nnc(SCC(=O)N3CCCc4ccccc43)n2-c2ccccc2)cc1 | -3 | 26µM* | -8% | -29% | 18µM*
CC1(C(=O)Nc2ccc3c(c2)OCCO3)CSCC(=O)N1C1CC1 (stereo unspecified) | -2 | . | . | -10% | .
COC(=O)c1sc2ncccc2c1OCc1ccc(Cl)cc1 | -31 | -9% | -6% | 13% | 8.2µM*
C=CCn1c(SCn2nnc3ccccc3c2=O)nc2scc(-c3cccs3)c2c1=O | -3 | 22% | -22% | . | -24%
COC(=O)C1=C(C)NC(C)=C(C(=O)OCCN(C)Cc2ccccc2)C1c1cccc([N+](=O)[O-])c1 (stereo unspecified) | 4 | 7.3µM*! | 36% | ? | 16µM*
COc1ccc(-c2nc3ccccn3c2CN2CCN(c3ccccc3F)CC2)cc1 | -61* | -13% | ? | -27% | -18%[46.1 µM]
COc1ccc(NC(=O)c2cc(-c3ccc(C)o3)nc3ccccc23)c(OC)c1 | -19 | . | 10µM* | 15% | .
Cc1nc2cnc(Oc3ccccc3)nc2n(C)c1=O | . | . | . | 6% | .
COc1ccc(S(=O)(=O)NC(=O)C2(C)CCN2C(=O)COc2ccc(Cl)cc2)cc1OC (stereo unspecified) | -5 | . | . | 4% | .
CC1CCN(S(=O)(=O)c2cc(C(=O)NC3(C)CCS(=O)(=O)C3)ccc2Br)CC1 (stereo unspecified) | -61* | . | -1% | -23% | .
CC(C)Cn1cc(NC(=O)N2CCN(c3cccc(Cl)c3)CC2)c2ccccc2c1=O | -16 | -1%[46.1 µM] | . | -18% | .

Compound activity deposited in PubChem BioAssay by National Center for Advancing Translational Sciences (NCATS).
